This passage reports composite z-score and z-score results from PubChem BioAssay.

Calls of active or inactive are those of the source. Unless noted, no rule for the calls is given here.

Assay [1] concerns XIP peptide (Xip251-270) binding. Briefly: XIP fragment 251-270 binding compounds – biochemical, small-molecule microarray, fluorescence 635/667 nm, 0.1 µg/mL protein, primary screen (AID 1182). The following applies: fluorescent protein binding, 635 nm, higher = more signal, called active from +8 up or from −8 down.
The test system of another assay is XIP peptide (Xip251-270). In words: compounds binding XIP fragment 251-270 – biochemical, small-molecule microarray, fluorescence 635/667 nm, 0.5 µg/mL protein, primary screen (AID 1183). The following applies: fluorescence 635 nm, higher = more signal.
The nature of assay [2]: blood-stage malaria parasite viability loss – strain 3D7, DAPI fluorescence, 100 nL, primary screen (AID 1184).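 Also: parasites grown inside human red blood cells in medium with human serum.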 As to conditions: P. falciparum 3D7 growth, 3 d, higher = more signal.
The target in assay [3] is Homeobox protein Hox-A13 (Mus musculus) (UniProt Q62424). In words: disruptors of Hoxa13 oligonucleotide interaction – biochemical, fluorescence polarization, labeled oligonucleotide, primary screen (AID 1185). The following applies: Hoxa13:DNA binding, 15 min, higher = more signal, called active from +8 up or from −8 down. On the technique in general: Fluorescence polarisation rises when a labelled molecule tumbles more slowly, as on binding a larger partner.
Sequence of Homeobox protein Hox-A13 (Mus musculus) (Q62424 whole entry, looked up): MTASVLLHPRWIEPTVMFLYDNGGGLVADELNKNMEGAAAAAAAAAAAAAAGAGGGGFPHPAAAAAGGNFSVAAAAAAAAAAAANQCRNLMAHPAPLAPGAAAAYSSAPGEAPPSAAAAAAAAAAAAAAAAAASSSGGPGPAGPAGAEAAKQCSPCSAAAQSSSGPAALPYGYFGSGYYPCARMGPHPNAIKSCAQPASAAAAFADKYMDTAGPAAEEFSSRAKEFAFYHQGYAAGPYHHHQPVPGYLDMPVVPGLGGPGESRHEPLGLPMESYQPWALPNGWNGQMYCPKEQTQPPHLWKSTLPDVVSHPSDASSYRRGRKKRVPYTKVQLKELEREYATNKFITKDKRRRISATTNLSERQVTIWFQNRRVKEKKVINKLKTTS

The nature of assay [4]: blockers of DNA damage checkpoint Chk1 activation – imaging, HeLa, hydroxyurea, phospho-Chk1 antibody, percent positive cells, primary screen (AID 1186). As to conditions: hydroxyurea-induced phospho-Chk1 immunofluorescence imaging, higher = more signal.
Assay [5] can be described thus: blockers of DNA damage checkpoint Chk1 activation – imaging, HeLa, hydroxyurea, phospho-Chk1 nuclear intensity, primary screen (AID 1187). As to conditions: hydroxyurea-induced phospho-Chk1 immunofluorescence imaging, higher = more signal.

Take `C=C(C(=O)CC[C@H](OC(=O)c1cccnc1)c1ccccc1OCCO)C(C)C`: the composite z-score in assay [1] is 0.698 (inactive); with XIP peptide (Xip251-270), 0.564. The z-score was -2.3 in assay [2], -4.71 (inactive) in assay [3], 0.321 (inactive) in assay [4] and 0.0728 (inactive) in assay [5].

Turning to `CCOC(=O)C1=C[C@@H](C(C)(C)C)N(S(=O)(=O)c2ccc(C)cc2)[C@H]1c1ccc(Cl)c(Cl)c1`, the composite z-score is -0.0073 (inactive) in assay [1] and 0.762 with XIP peptide (Xip251-270). For the same molecule, the z-score in assay [2] was -1.96; in assay [3], -0.524 (inactive); in assay [4] it was -0.0683 (inactive); in assay [5], -0.633 (inactive).

In the case of `[N-]=[N+]=Nc1ccccc1[C@@H]1OC(c2ccc(OCCCO)cc2)=N[C@]1(CCS(=O)(=O)c1ccccc1)C(=O)N1CCCCC1`, the composite z-score in assay [1] was 1.32 (inactive); in the assay with XIP peptide (Xip251-270) it was 0.574. The z-score in assay [2] was -2.23; in assay [3], -2.67 (inactive); in assay [4] it was 0.0919 (inactive); in assay [5], -0.121 (inactive).

With `O=C1O[C@H](c2ccccc2)[C@H](c2ccccc2)N2[C@H]1[C@@H](C(=O)NC[C@H](O)c1ccccc1)[C@]1(C(=O)Nc3ccc(C#CC4(O)CCCCCC4)cc31)[C@H]2c1ccccc1OCCO`, the figures for the composite z-score (in assay [1]; in the assay on XIP peptide (Xip251-270)) were -0.34 (inactive) and 0.814, respectively. Besides, the z-score in assay [2] is -2.04; in assay [3], -2.77 (inactive); in assay [4], -0.0899 (inactive); in assay [5], -0.0113 (inactive).

In the case of `C#C[C@H]1Oc2ccccc2S(=O)(=O)N2CCC[C@@H]12`, the composite z-score in assay [1] is -0.267 (inactive); in the assay with XIP peptide (Xip251-270), -0.286. Also, the z-score in assay [2] is 0.562; in assay [3], -1.15 (inactive); in assay [4] it was 0.528 (inactive); in assay [5], 0.526 (inactive).

On to `OCCCc1cc[n+](Cc2cccc(OC(F)(F)F)c2)cc1`, for which the values for the composite z-score (in assay [1]; with XIP peptide (Xip251-270)) were 0.307 (inactive) and 0.768, respectively. Further, the z-score in assay [2] was -1.47; in assay [3] it was -3.06 (inactive); in assay [4] it was -0.284 (inactive); in assay [5], -0.678 (inactive).

Consider `Cc1ccc(S[C@]2(C(=O)NCCN3CCOCC3)CC(=O)N(C3CCCCC3)[C@@H]2c2ccc(CO)cc2)cc1`, for which the composite z-score was -0.202 (inactive) in assay [1] and 0.886 in the assay on XIP peptide (Xip251-270). For the same molecule, the z-score in assay [2] was -0.75; in assay [3], -4 (inactive); in assay [4], -0.0334 (inactive); in assay [5], 0.206 (inactive).

With `O=C1OCCC=C[C@H]2OC34C=CCN(c5ccc6ccccc6c5)C(=O)[C@H]3N(CCCCCCO)C(=O)[C@@H]4C12` (stereo partly specified), the composite z-score in assay [1] is -0.0517 (inactive); in the assay with XIP peptide (Xip251-270) it was 0.79. Besides, the z-score in assay [2] is 0.0888; in assay [3] it was -5.18 (inactive); in assay [4], 0.183 (inactive); in assay [5] it was 0.399 (inactive).

For `COCCOC(=O)N1C(=O)[C@@]2(c3ccccc31)[C@H](c1ccc(O)cc1)N1[C@H](c3ccccc3)[C@H](c3ccccc3)OC(=O)[C@H]1[C@@H]2C(N)=O`, the composite z-score is -0.728 (inactive) in assay [1] and -0.0106 in the assay on XIP peptide (Xip251-270). Moreover, the z-score in assay [2] was 0.346; in assay [3], -5.26 (inactive); in assay [4], -0.0882 (inactive); in assay [5] it was -0.282 (inactive).

With `Cn1c2c(c3ccccc31)C(=O)C1NC2C=CC1(C)C(=O)OCc1ccccc1` (stereo unspecified), the values for the composite z-score (in assay [1]; in the assay on XIP peptide (Xip251-270)) were -0.605 (inactive) and -0.416, respectively. Further, the z-score in assay [2] is -0.502; in assay [3] it was -3.9 (inactive); in assay [4], -0.3 (inactive); in assay [5] it was -0.512 (inactive).

Regarding `O=C1O[C@H](c2ccccc2)[C@H](c2ccccc2)N2[C@H]1[C@@H](C(=O)N1CCCCCCC1)[C@]1(C(=O)Nc3ccc(C#CC4=CCCCC4)cc31)[C@H]2c1ccc(O)cc1`, the composite z-score in assay [1] is 8.07 (active); in the assay with XIP peptide (Xip251-270) it was 1. Also, the z-score in assay [2] was -1.96; in assay [3], 3.02 (inactive); in assay [4], -0.323 (inactive); in assay [5] it was -0.649 (inactive).

Turning to `O[C@@H](Cc1ccccc1)[C@@H](/C=C/c1ccccc1)NCc1ccccc1Br`, the composite z-score is -0.265 (inactive) in assay [1] and 0.727 in the assay with XIP peptide (Xip251-270). The z-score is 0.871 in assay [2], -0.419 (inactive) in assay [3], -0.28 (inactive) in assay [4] and 0.364 (inactive) in assay [5].

For `[N-]=[N+]=NCc1ccccc1C[C@@]1(C(=O)NCc2ccccc2)N=C(c2ccc(OCCCO)cc2)O[C@@H]1c1ccccc1CN=[N+]=[N-]`, the composite z-score was 0.804 (inactive) in assay [1] and 0.735 in the assay on XIP peptide (Xip251-270). Also, the z-score in assay [2] is -2.59; in assay [3], 3.34 (inactive); in assay [4], -0.174 (inactive); in assay [5] it was -0.332 (inactive).

As for `CC(C)N1C(=O)c2ccccc2[C@](C)(C(=O)NC2CC2)[C@@H]1c1ccc(CO)cc1`, the composite z-score in assay [1] was -0.318 (inactive); in the assay with XIP peptide (Xip251-270) it was 0.0807. In addition, the z-score in assay [2] was -0.335; in assay [3], -1.64 (inactive); in assay [4], -0.119 (inactive); in assay [5], 0.0866 (inactive).

Regarding `C=C(CCCC)C(=O)CC[C@@H](OC(=O)c1ccccc1-c1ccccc1C(=O)O)c1ccc(CO)o1`, the composite z-score was 0.412 (inactive) in assay [1] and 0.432 with XIP peptide (Xip251-270). Besides, the z-score was 1.61 in assay [2], -5.58 (inactive) in assay [3], 0.629 (inactive) in assay [4] and 0.717 (inactive) in assay [5].

On to `O=C(CS)NCCCCCCNC(=O)[C@H]1C[C@H]2C(=O)N3CCC[C@H]3C(=O)N2[C@H]1c1ccc(O)cc1`, for which the values for the composite z-score (in assay [1]; in the assay on XIP peptide (Xip251-270)) were 0.573 (inactive) and 0.646, respectively. The z-score in assay [2] was -0.38; in assay [3], -2.8 (inactive); in assay [4], -0.508 (inactive); in assay [5] it was -0.19 (inactive).

As to `CO[C@H]1O[C@H](CO)[C@@H](OC(=O)Nc2ccccc2-c2ccccc2)[C@H](OC(=O)Nc2ccccc2-c2ccccc2)[C@H]1OC(=O)Nc1ccccc1-c1ccccc1`, the values for the composite z-score (in assay [1]; with XIP peptide (Xip251-270)) were 0.0163 (inactive) and 0.861, respectively. The z-score in assay [2] is -1.06; in assay [3], -2.05 (inactive); in assay [4], -0.0075 (inactive); in assay [5], 0.618 (inactive).

For the molecule `COC(=O)[C@@]1(Cc2ccc(F)cc2)[C@H]2c3cc(C(=O)N4CCCC4)n(CCc4ccc(OC)c(Br)c4)c3C[C@H]2CN1C(=O)c1ccccc1`, the values for the composite z-score (in assay [1]; in the assay with XIP peptide (Xip251-270)) were -0.0505 (inactive) and 0.557, respectively. The z-score in assay [2] was -1.58; in assay [3], -2.27 (inactive); in assay [4], -1.03 (inactive); in assay [5], -0.872 (inactive).

Consider `CCCC[C@@H]1C[C@H]1[C@@H](NC(=O)c1ccccc1)c1ccc(-c2ccccc2)cc1`, for which the composite z-score in assay [1] is 0.397 (inactive); in the assay with XIP peptide (Xip251-270), -0.0572. Further, the z-score in assay [2] was -0.0371; in assay [3], -3.63 (inactive); in assay [4], -0.0528 (inactive); in assay [5], 0.215 (inactive).

On to `CC(C)(C)OC(=O)CC[C@@]1(C(N)=O)N=C(c2ccc(OCCCO)cc2)O[C@@H]1c1ccccc1N=[N+]=[N-]`, for which the composite z-score in assay [1] was 0.0344 (inactive); in the assay with XIP peptide (Xip251-270) it was 0.839. Besides, the z-score in assay [2] was -0.338; in assay [3], -6.23 (inactive); in assay [4], -0.244 (inactive); in assay [5] it was -0.0977 (inactive).

As to `CC(C)[Si]1(C(C)C)O[C@@H](c2ccccc2)c2cc(-c3ccc(-c4ccc(Cl)c(Cl)c4)o3)nc(CCc3ccccc3)c21`, the composite z-score is -0.0577 (inactive) in assay [1] and -1.03 with XIP peptide (Xip251-270). For the same molecule, the z-score in assay [2] was 0.952; in assay [3], -0.21 (inactive); in assay [4], 0.0301 (inactive); in assay [5], -0.289 (inactive).
